High-throughput results from PubChem BioAssay.
Rows were chosen to be rich in hits. Some 4.1% of all compounds tested hit in one or more screens of this group.
DAX1 inh-1 – inhibitors of human orphan nuclear receptor DAX1 (NR0B1); P51843; HEK293 Gal4-DAX1 luciferase reporter, luminescence; inhibition, % at 6.75 µM; actives 0.99% (n = 340,000); AID 504766;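 active = inhibition above the mean over all tested compounds plus 3 SD, cut at about 4.2% in these data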;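 note: inhibition shows as a rise in luminescence from relieved DAX1 repression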
Target sequence (P51843 207-470 limits assumed): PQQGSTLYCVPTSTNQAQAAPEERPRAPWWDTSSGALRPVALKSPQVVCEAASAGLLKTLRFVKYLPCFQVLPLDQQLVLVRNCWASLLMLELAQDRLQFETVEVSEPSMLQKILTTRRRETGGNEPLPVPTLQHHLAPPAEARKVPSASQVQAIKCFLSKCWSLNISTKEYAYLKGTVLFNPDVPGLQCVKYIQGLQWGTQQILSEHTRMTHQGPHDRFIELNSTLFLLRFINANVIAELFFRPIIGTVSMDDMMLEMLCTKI
ssDAF-12 act – activates DAF-12 receptor from parasite S. stercoralis. HEK293 ssDAF-12/GRIP1 lit1-tk-luc reporter, luminescence; % of 3 µM dafachronic acid response. activation, % at 6.8 µM. actives 1% (n = 370,000). AID 652126;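 active = activation above the mean over all tested compounds plus 3 SD, cut at about 0.9% in these data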
DAX1 inh-2 – inhibitors of DAX1 repression of SF-1 activated StAR promoter; HEK293T StAR-luciferase reporter, SF-1/DAX-1 repression relief; inhibition, % at 6.8 µM; actives 1.1% (n = 370,000); AID 652010;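 active = inhibition above the mean over all tested compounds plus 3 SD, cut at about 3.6% in these data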;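 note: higher inhibition means more luminescence from relief of DAX-1 repression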
hcDAF-12 act – H. contortus DAF-12 activation, primary screen | actives 1.4% (n = 370,000) | AID 652067 | activation, % at 6.8 µM | HEK293 hcDAF-12 lit1-tk-luc reporter, luminescence; 0% DMSO, 100% Δ7-dafachronic acid;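 active = activation above the mean of all tested compounds plus 3 SD, cut at about 5.5% in these data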
hgDAF-12 ag – hgDAF-12 agonism, primary luciferase screen. HEK293 GAL4-hgDAF12 UAS-luciferase reporter, agonist luminescence; normalized to butyrate control. activation, % at 6.8 µM. actives 1.8% (n = 370,000). AID 687014;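 active = activation above a cutoff set at the mean of all screened compounds plus 3 SD, cut at about 10% in these data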
Of the large screens only hits and unclear results are named; the others gave an inactive call.

O=C(N1CCCC1)n1ncc(-c2ccc(-c3ccccc3)cc2)n1	none (no result: DAX1 inh-1, DAX1 inh-2)
O=C(C#Cc1ccccc1)Nc1ccccc1F	hgDAF-12 ag 11.4
O=C(Nc1ccccn1)c1ccc(S(=O)(=O)N2CCCCCC2)cc1	DAX1 inh-2 4.3
COC(=O)C[C@@H]1CC[C@@H]2[C@H](COc3ccc(NC(=O)Nc4c(C)noc4C)cc3C(=O)N2C)O1	none (no result: DAX1 inh-1)
Cc1cccc(C(=O)NNC(=O)c2cccc(C)c2)c1	none
COc1ccc(-c2cnc3ccccc3n2)cc1NC(=O)CNC(=O)c1ccccc1	ssDAF-12 act 1.2
O=C(NCC(=O)N1CCN(Cc2c(F)cccc2Cl)CC1)c1cccs1	none
CCOC(=O)[C@@]12CN(C(=O)OC(C)(C)C)CC=C1N(Cc1ccc(OC)cc1)C(=O)[C@H]2CC(=O)NCc1cccc2ccccc12	none (no result: DAX1 inh-1)
Cc1cc(C)c(C(=O)COc2cccnc2[N+](=O)[O-])cc1C	none
COc1ccccc1C(=O)NCCC(=O)Nc1ccc(C)cn1	hcDAF-12 act 5.7
CC(=O)c1ccc(S(=O)(=O)N(C)CC(=O)NCc2ccco2)cc1	none
O=C(NCC(=O)N(CC1CCCO1)C(C(=O)NC1CCCCC1)c1cccnc1)c1cccs1 (stereo unspecified)	DAX1 inh-1 5.0
Cc1cc(C(=O)Nc2cccc(C(=O)O)c2)c(C)o1	none
COc1ccc(N2C(=O)C3CCCN3C2c2ccccc2F)cc1 (stereo unspecified)	DAX1 inh-1 4.9
Cc1ccc(OC(=O)c2ccc(S(=O)(=O)N(C)C)cc2)c(-n2nc3ccccc3n2)c1	DAX1 inh-1 4.3, hgDAF-12 ag 12.0
CCOC(=O)c1cc2nc(-c3ccccc3)cc(C)n2n1	none
Nc1[nH]c(C(=O)c2ccccc2)c(-c2cccc3ccccc23)c1C(=O)NC1CCCCC1	none (no result: DAX1 inh-1)
O=C(CSc1nnc(COc2ccccc2)n1-c1ccc(Cl)cc1)Nc1ccccc1-c1ccccc1	none (no result: DAX1 inh-1)
Cc1cc(C(=O)COC(=O)c2cccn2C)c(C)n1Cc1ccco1	DAX1 inh-2 4.1
Cc1ccc2nc(SCC(=O)Nc3cc([N+](=O)[O-])ccc3F)[nH]c2c1	hcDAF-12 act 6.1
CC(C)c1ccc(N2C(=O)CC(NNC(=O)c3cccnc3)C2=O)cc1 (stereo unspecified)	DAX1 inh-1 5.6
COc1ccccc1/C=C/C(=O)c1ccccc1	hgDAF-12 ag 13
Cc1nc2ccc(N=NC3=C(O)CCCC3=O)cc2s1	none
Nc1nc2ccc(Oc3ccccc3)cc2s1	hgDAF-12 ag 12
O=C(CSc1ccccc1)NC1CCCCCCC1	none
Cc1csc(SCC(=O)Nc2oc(C)c3c(C)n[nH]c(=O)c23)n1	none
Cc1ccc2c(c1)c1nc3ccccc3nc1n2C	DAX1 inh-1 4.5, ssDAF-12 act 1.9, hcDAF-12 act 5.9
O=C(NNC1CC(=O)N(c2ccc(Cl)cc2)C1=O)c1ccccn1 (stereo unspecified)	ssDAF-12 act 0.9
COCCNS(=O)(=O)c1ccc(C2CNC(=O)C2)cc1 (stereo unspecified)	DAX1 inh-1 5.2
Cc1ccc(-n2c(SCC(=O)c3ccc(F)cc3)nnc2-c2cnccn2)cc1	none (no result: DAX1 inh-1)
O=C1CCc2cc(S(=O)(=O)Nc3ccccc3Cl)ccc2N1	none
COc1ccc(Br)cc1CN(C)CC(=O)NCCc1ccc(S(N)(=O)=O)cc1	none
COc1ccc(CNC(=O)COC(=O)c2ccc(OCC3CCCO3)cc2)cc1 (stereo unspecified)	none
O=C1OC(Cc2ccccn2)C(O)=C1C1=NCCCN1 (stereo unspecified)	none
CC(Cc1cccs1)NC(=O)Nc1ccc(Cl)c(Cl)c1 (stereo unspecified)	none
Cc1ccc(NC(=O)COC(=O)CC2CC3CCC2C3)cc1S(=O)(=O)N1CCOCC1 (stereo unspecified)	DAX1 inh-2 3.6
CCCOc1ccc(-c2c(C(=O)N/N=C(\C)COc3ccccc3)nnn2-c2nonc2N)cc1	none
COc1cccc(NC(=O)Nc2ccc(C)c(Cl)c2)c1	hgDAF-12 ag 13
CNc1nnc(-c2ccc(OC)cc2)s1	DAX1 inh-1 5.3, hgDAF-12 ag 10.7
Cc1cc(C)c(C(=O)CSc2nnc(N)s2)cc1C	none
CCC(C)(C(=O)NC1CCCCC1)N(Cc1cccs1)C(=O)c1ccc(=O)[nH]c1 (stereo unspecified)	DAX1 inh-1 4.7
O=C1OCC2=C1C(c1ccc(F)cc1)c1cc3c(cc1N2)OCCO3 (stereo unspecified)	none
O=C(COC(=O)c1ccc2ccccc2n1)NCc1ccccc1	DAX1 inh-1 4.9
Cc1cc(OCC(=O)NC(C)(C)C)ccc1Cl	hgDAF-12 ag 12
COC(=O)C1=C(C)N(Cc2cccc(C(F)(F)F)c2)C(=NCC2CC2)NC1c1ccccc1 (stereo unspecified)	none (no result: DAX1 inh-1)
COc1ccc(-c2nnc(SCc3cccc(C)c3)n2N)cc1	none
O=C(/C=C/c1ccco1)Nc1ccccn1	hgDAF-12 ag 13
O=C(NCc1ccc(F)cc1)c1c2c(nc3ccccc13)CCN(Cc1ccccc1)C2	DAX1 inh-1 4.8
CC(C)C[C@@H](CN1CCCC1CN1C(=S)NC[C@@H]1Cc1ccc(O)cc1)N1C[C@H](Cc2ccccc2)N(CC2CCCCCC2)C1=S (stereo partly specified)	none
COc1cccc(C(=O)OCC(=O)c2c[nH]c3ccccc23)c1O	ssDAF-12 act 1.9
O=C(CNC(=O)c1ccc(N2CCCC2=O)cc1)Nc1ccc(F)c(F)c1F	none
Cc1cccc(C(=O)Nc2ccccc2C(=O)Nc2ccc(C(=O)O)cc2)c1	DAX1 inh-1 6.6
COc1ccc(OC)c(NC(=O)/C=C/c2ccccc2[N+](=O)[O-])c1	none
CCC(=O)N1CCN(c2ccccc2NC(=S)NC(=O)c2ccco2)CC1	none
O=C(COc1ccc(S(=O)(=O)N2CCc3ccccc32)cc1Cl)NCc1ccccn1	ssDAF-12 act 0.9
CCC(=O)Oc1ccc(C(=O)Nc2cccc(C(=O)NCC(C)C)c2)cc1	DAX1 inh-1 4.7
N#Cc1c(-c2ccccc2)cc2nc3ccccc3n2c1N	DAX1 inh-1 4.3
CCC(/C=C1\Sc2ccc(OC)cc2N1CC)=C\c1sc2ccc(OC)cc2[n+]1CCCS(=O)(=O)[O-]	ssDAF-12 act 5.6
Clc1ccccc1CSc1nc2ccncc2[nH]1	hgDAF-12 ag 12
C[C@H]1[C@@H](N(C)Cc2ccccc2)CC[C@@]23CCCN2C(=O)CCC[C@@H]13	none (no result: DAX1 inh-1, DAX1 inh-2)
Cc1ccc(OCCC(=O)OCC(=O)Nc2ccc(C)c(S(=O)(=O)N3CCOCC3)c2)cc1	DAX1 inh-2 3.7
COc1ccc2[nH]c(=O)c(CNc3cccc(C)c3)cc2c1	ssDAF-12 act 1.2, hcDAF-12 act 5.7
O=C(NC1CC2CCCC(C1)N2Cc1ccc(F)cc1)c1ccc(F)cc1 (stereo unspecified)	none
